The values below come from PubChem BioAssay.

The structures appear in SMILES notation. For part of these data: Measured potencies and affinities stand elsewhere. Calls of active or inactive are those of the source.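 How the source made its calls, unless noted: active means dose curve with midpoint inside tested range, moderate steepness, plateau gap beyond fit error, low compound glow and bead-link interference; inactive means the rest.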

Test [1] has as its target Cell division control protein 42 homolog (Homo sapiens) (UniProt P60953). Briefly: activated mutant Cdc42 GTP-binding inhibitors, dose response, biochemical, multiplex bead flow cytometry, Bodipy-FL-GTP (AID 1333;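 active means fitted half-maximal concentration within the tested dose range, moderate curve steepness, a statistically real signal drop, and little compound fluorescence or tag-binding interference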). A general note: A flow cytometer gives signals particle by particle.
For test [2] the target is unchanged. Briefly: wildtype Cdc42 GTP-binding inhibitors, dose response, biochemical, multiplex bead flow cytometry, Bodipy-FL-GTP (AID 1334;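 active means fitted half-maximal concentration within the tested range, moderate curve steepness, significant signal drop, and little compound fluorescence or bead-linkage interference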). The conditions noted are these: bead-based flow cytometry, Bodipy-FL-GTP binding to GST-Cdc42; at 100 µM (top of the series) unless noted.
In test [3] the target is GTPase HRas (Homo sapiens) (UniProt P01112). In words: inhibitors of GTP binding to wildtype Ras, dose response, biochemical, multiplex bead flow cytometry (AID 1335;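 active means fitted half-maximal concentration within 10 nM to 100 µM, steepness 0.5 to 2, significant signal drop, low assay interference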). The conditions noted are these: bead-based flow cytometry, Bodipy-GTP binding to GST-Ras; at 100 µM (top of the series) unless noted.
For test [4], the system named is Ras-related protein Rab-7a (dog), GTP binding. In words: Rab7 GTP binding inhibitors, potency, dose response, biochemical, wildtype, multiplex bead flow cytometry (AID 1336; call rule not given here).
Test [5] concerns the target Ras-related C3 botulinum toxin substrate 1 (Homo sapiens) (UniProt P63000). Briefly: wildtype Rac1 GTP binding inhibitors, dose response, biochemical, multiplex bead flow cytometry (AID 1340). The conditions noted are these: GST-Rac1 beads, Bodipy-FL-GTP binding; at 100 µM (top of the series) unless noted.
For test [6], the target named is GTPase HRas (Homo sapiens) (UniProt P01112). In words: activated Ras mutant GTP binding inhibitors, dose response, biochemical, multiplex bead flow cytometry (AID 1341;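 active means dose-response curve with midpoint inside the tested range, moderate steepness, significant amplitude and little compound fluorescence or bead-attachment interference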;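 further: GST-tagged constitutively activated Ras mutant immobilized on beads and multiplexed with other GTPases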).

GTPase HRas (Homo sapiens), sequence (P01112 whole entry, looked up): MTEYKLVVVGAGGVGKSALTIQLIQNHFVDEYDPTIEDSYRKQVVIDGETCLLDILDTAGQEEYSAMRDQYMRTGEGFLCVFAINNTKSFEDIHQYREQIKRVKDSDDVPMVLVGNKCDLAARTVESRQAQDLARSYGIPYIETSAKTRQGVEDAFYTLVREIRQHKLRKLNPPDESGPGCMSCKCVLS
Cell division control protein 42 homolog (Homo sapiens), sequence (P60953 whole entry, looked up): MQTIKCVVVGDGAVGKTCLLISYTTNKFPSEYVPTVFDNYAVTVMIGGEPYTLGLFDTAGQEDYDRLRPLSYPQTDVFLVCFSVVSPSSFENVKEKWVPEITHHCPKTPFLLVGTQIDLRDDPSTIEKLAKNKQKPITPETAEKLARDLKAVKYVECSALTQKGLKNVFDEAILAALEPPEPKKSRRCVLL

`CC(C)CCNC(=O)Cc1ccc(Nc2nc(=S)[nH]c3ccccc23)cc1`: the compound was classed as inactive in test [1], in test [4] and in test [6]. For the same compound, in test [2], the fluorescence, percent of control (lower = inhibition) is 32.2%. In test [3], the GTP binding, percent of control turned out to be 71.5%. Moreover, the GTP binding signal, raw median fluorescence (lower = inhibition) (MCF (arbitrary fluorescence units)) in test [5] is 169.
Regarding `O=C(CNC(=O)c1ccco1)OCN1C(=O)c2ccccc2C1=O`, the compound was classed as inactive in test [1], in test [4] and in test [6]. For the same compound, the fluorescence, percent of control (lower = inhibition) in test [2] amounted to 52%. In test [3], this compound had a GTP binding, percent of control of 66.1%. Further, the GTP binding signal, raw median fluorescence (lower = inhibition) (MCF (arbitrary fluorescence units)) in test [5] turned out to be 220.
With `Cc1nc2cc(C(=O)NCc3ccc4c(c3)OCO4)ccc2n1-c1ccc(Br)cc1`, the result in test [1], in test [4] and in test [6] was inactive. In addition, in test [2], the fluorescence, percent of control (lower = inhibition) was 42.6%. In addition, the GTP binding, percent of control in test [3] was determined as 62.2%. This compound also gave a GTP binding signal, raw median fluorescence (lower = inhibition) (MCF (arbitrary fluorescence units)) in test [5] of 172.
As for `O=C1C2CC=CCC2C(=O)N1c1ncn[nH]1` (stereo not given), the result in test [1], in test [4] and in test [6] was inactive. Further, the fluorescence, percent of control (lower = inhibition) in test [2] came out at 97.2%. This compound displayed a GTP binding, percent of control in test [3] of 161%. In test [5], this compound displayed a GTP binding signal, raw median fluorescence (lower = inhibition) (MCF (arbitrary fluorescence units)) of 189.
On to `CCOc1ccccc1NC(=O)CSc1ccc2nnc(-c3cccnc3)n2n1`, for which the outcome in test [1], in test [4] and in test [6] was inactive. Besides, the fluorescence, percent of control (lower = inhibition) in test [2] came out at 29.2%. In addition, the GTP binding, percent of control in test [3] stood at 65.1%. This compound also returned a GTP binding signal, raw median fluorescence (lower = inhibition) (MCF (arbitrary fluorescence units)) in test [5] of 136.
In the case of `CCOc1c2ccc(C(=O)N[C@H](C)C3CCCCC3)cc2nn1CCOC`, the call in test [1], in test [4] and in test [6] was inactive. Also, in test [2], the fluorescence, percent of control (lower = inhibition) turned out to be 94.9%. Also, in test [3], the GTP binding, percent of control turned out to be 152%. In test [5], this compound gave a GTP binding signal, raw median fluorescence (lower = inhibition) (MCF (arbitrary fluorescence units)) of 197.
With `O=C(O)Cn1cc(C(=O)C2CCCCC2)c2ccccc21`, the outcome in test [1], in test [4] and in test [6] was inactive. In test [2], the fluorescence, percent of control (lower = inhibition) amounted to 59.5%. Further, the GTP binding, percent of control in test [3] was 88.6%. Further, the GTP binding signal, raw median fluorescence (lower = inhibition) (MCF (arbitrary fluorescence units)) in test [5] was determined as 32.
As to `COc1cccc(/C=C/C(=O)Nc2ccccc2N2CCOCC2)c1`, the compound was called inactive in test [1], in test [4] and in test [6]. Further, the fluorescence, percent of control (lower = inhibition) in test [2] came to 33.2%. Also, the GTP binding, percent of control in test [3] came to 83.5%. Also, the GTP binding signal, raw median fluorescence (lower = inhibition) (MCF (arbitrary fluorescence units)) in test [5] stood at 243.
`CS(=O)(=O)Nc1ccc(Br)cc1C(=O)c1ccccc1`: the outcome in test [1], in test [4] and in test [6] was inactive. Also, the fluorescence, percent of control (lower = inhibition) in test [2] worked out at 46.4%. The GTP binding, percent of control in test [3] stood at 59%. The compound also came in with a GTP binding signal, raw median fluorescence (lower = inhibition) (MCF (arbitrary fluorescence units)) in test [5] of 205.
As for `N#C/C(=C\c1ccc(-c2ccc(C(=O)O)cc2)o1)c1nc2ccccc2[nH]1`, the compound was classed as inactive in test [1], in test [4] and in test [6]. The fluorescence, percent of control (lower = inhibition) in test [2] was 168%. For the same compound, the GTP binding, percent of control in test [3] was determined as 221%. This compound displayed a GTP binding signal, raw median fluorescence (lower = inhibition) (MCF (arbitrary fluorescence units)) in test [5] of 144.
In the case of `Cc1nnc2ccc(-c3cccc(NC(=O)c4ccco4)c3)nn12`, the compound was classed as inactive in test [1], in test [4] and in test [6]. Also, the fluorescence, percent of control (lower = inhibition) in test [2] is 28.7%. For the same compound, the GTP binding, percent of control in test [3] stood at 59.2%. In addition, the GTP binding signal, raw median fluorescence (lower = inhibition) (MCF (arbitrary fluorescence units)) in test [5] stood at 131.
Turning to `O=[N+]([O-])c1cc(Cc2ccccc2)cc(C=Nc2ccc(N3CCOCC3)cc2)c1O`, the result in test [1], in test [4] and in test [6] was inactive. Moreover, in test [2], the fluorescence, percent of control (lower = inhibition) was 45.1%. In test [3], the GTP binding, percent of control was determined as 65.5%. This compound returned a GTP binding signal, raw median fluorescence (lower = inhibition) (MCF (arbitrary fluorescence units)) in test [5] of 0.
On to `Cc1c(C(=O)N/N=C/c2ccc(O)c(Br)c2)sc(N)c1C#N`, for which the outcome in test [1], in test [4] and in test [6] was inactive. In test [2], the fluorescence, percent of control (lower = inhibition) was found to be 27.1%. The compound further registered a GTP binding, percent of control in test [3] of 64.7%. Besides, the GTP binding signal, raw median fluorescence (lower = inhibition) (MCF (arbitrary fluorescence units)) in test [5] was 151.
Consider `O=C(Nn1cc(C(=O)N2CCN(c3ccccc3F)CC2)c2ccccc2c1=O)c1cnccn1`, for which the compound was called inactive in test [1], in test [4] and in test [6]. Besides, the fluorescence, percent of control (lower = inhibition) in test [2] is 98.6%. The same compound returned a GTP binding, percent of control in test [3] of 156%. Besides, the GTP binding signal, raw median fluorescence (lower = inhibition) (MCF (arbitrary fluorescence units)) in test [5] came to 197.
For `Cc1ccc(Cc2cnc(NC(=O)/C(C#N)=C/c3ccc(-c4ccc([N+](=O)[O-])cc4)o3)s2)cc1`, the compound was classed as inactive in test [1], in test [4] and in test [6]. For the same compound, the fluorescence, percent of control (lower = inhibition) in test [2] was found to be 28.5%. This compound also gave a GTP binding, percent of control in test [3] of 75.1%. In test [5], this compound returned a GTP binding signal, raw median fluorescence (lower = inhibition) (MCF (arbitrary fluorescence units)) of 223.
